Assay results taken from publication PMC11024108.

How the values were obtained:
[1] = target: Proteasome subunit beta type-7 (UniProt P70195); test: cross-link between two proteins; cross-linking mass spectrometry
Putative protein FAM10A5 = Putative protein FAM10A5 (UniProt Q8NFI4); test: as above
[2] = target: RCC1-like G exchanging factor-like protein (UniProt Q96I51); test: as above
Radixin = Radixin (UniProt P35241); test: as above
[3] = target: Ragulator complex protein LAMTOR3 (UniProt Q9UHA4); test: as above
[4] = target: Ras-related protein Rab-3A (UniProt P63011); test: as above
[5] = target: Rho guanine nucleotide exchange factor 7 (UniProt Q9ES28); test: as above
[6] = target: Ribosome-binding protein 1 (UniProt Q9P2E9); test: as above
[7] = target: S-adenosylhomocysteine hydrolase-like protein 1 (UniProt Q80SW1); test: as above
Septin-10 = Septin-10 (UniProt Q9P0V9); test: as above
Septin-2 = Septin-2 (UniProt Q15019); test: as above
Septin-8 = Septin-8 (UniProt Q8CHH9); test: as above
[8] = target: Small ribosomal subunit protein mS40 (UniProt Q9Y676); test: as above
[9] = target: Sodium/potassium-transporting ATPase subunit alpha-1 (UniProt Q8VDN2); test: as above
[10] = target: Sodium/potassium-transporting ATPase subunit alpha-2 (UniProt Q6PIE5); test: as above
[11] = target: Spectrin alpha chain, non-erythrocytic 1 (UniProt P16546); test: as above
[12] = target: Splicing factor 3B subunit 2 (UniProt Q13435); test: as above
[13] = target: Ras-related protein Rab-5C (UniProt P51148); test: cross-linking mass spectrometry
[14] = target: T-complex protein 1 subunit gamma (UniProt P49368); test: cross-linking mass spectrometry
[15] = target: tRNA-splicing ligase complex subunit RTRAF (UniProt Q9Y224); test: cross-linking mass spectrometry
[16] = target: Succinate--CoA ligase [ADP-forming] subunit beta, mitochondrial (UniProt Q9P2R7); test: cross-link between two proteins; cross-linking mass spectrometry
Synapsin-2 = Synapsin-2 (UniProt Q64332); test: as above
[17] = target: Vesicle-associated membrane protein 1 (UniProt Q62442); test: as above
Synapsin-3 = Synapsin-3 (UniProt Q8JZP2); test: as above
[18] = target: Synaptic vesicle glycoprotein 2A (UniProt Q9JIS5); test: as above
Synaptopodin = Synaptopodin (UniProt Q8CC35); test: as above
Synaptotagmin-2 = Synaptotagmin-2 (UniProt P46097); test: as above
[19] = target: T-complex protein 1 subunit beta (UniProt P80314); test: as above
[20] = target: T-complex protein 1 subunit delta (UniProt P80315); test: as above
[21] = target: T-complex protein 1 subunit epsilon (UniProt P80316); test: as above
[22] = target: T-complex protein 1 subunit theta (UniProt P42932); test: as above
[23] = target: T-complex protein 1 subunit gamma (UniProt P80318); test: as above
[24] = target: T-complex protein 1 subunit zeta (UniProt P80317); test: as above
Talin-2 = Talin-2 (UniProt Q71LX4); test: as above
[25] = target: Thioredoxin domain-containing protein 5 (UniProt Q8NBS9); test: as above
[26] = target: Transcriptional activator protein Pur-alpha (UniProt P42669); test: as above
[27] = target: Translation machinery-associated protein 7 (UniProt Q9Y2S6); test: as above
[28] = target: Transmembrane emp24 domain-containing protein 5 (UniProt Q9Y3A6); test: as above
[29] = target: Trifunctional enzyme subunit alpha, mitochondrial (UniProt P40939); test: as above
Tubulin alpha-1A chain = Tubulin alpha-1A chain (UniProt P68369); test: as above
[30] = target: UDP-glucose:glycoprotein glucosyltransferase 1 (UniProt Q9NYU2); test: as above
[31] = target: Ubiquitin-like protein NEDD8 (UniProt Q15843); test: as above
[32] = target: V-type proton ATPase subunit C 1 (UniProt Q9Z1G3); test: as above
[33] = target: V-type proton ATPase subunit F (UniProt Q9D1K2); test: as above
[34] = target: V-type proton ATPase subunit D (UniProt P57746); test: as above
[35] = target: V-type proton ATPase subunit E 1 (UniProt P50518); test: as above
[36] = target: V-type proton ATPase subunit G 1 (UniProt Q9CR51); test: as above
[37] = target: V-type proton ATPase subunit G 2 (UniProt Q9WTT4); test: as above
[38] = target: V-type proton ATPase subunit H (UniProt Q8BVE3); test: as above
[39] = target: Vesicle transport through interaction with t-SNAREs homolog 1B (UniProt Q9UEU0); test: as above
[40] = target: Vesicle-associated membrane protein-associated protein A (UniProt Q9WV55); test: as above
Vimentin = Vimentin (UniProt P08670); test: as above
[41] = target: tRNA-splicing ligase complex subunit RTRAF (UniProt Q9CQE8); test: as above
[42] = target: Cytochrome c oxidase assembly factor 7 (UniProt Q96BR5); test: mass-spectrometry hit list; affinity purification or IP with mass spectrometry; cross-linking mass spectrometry

T-complex protein 1 subunit alpha, P11983, sequence (P11983 whole entry, one chain of several): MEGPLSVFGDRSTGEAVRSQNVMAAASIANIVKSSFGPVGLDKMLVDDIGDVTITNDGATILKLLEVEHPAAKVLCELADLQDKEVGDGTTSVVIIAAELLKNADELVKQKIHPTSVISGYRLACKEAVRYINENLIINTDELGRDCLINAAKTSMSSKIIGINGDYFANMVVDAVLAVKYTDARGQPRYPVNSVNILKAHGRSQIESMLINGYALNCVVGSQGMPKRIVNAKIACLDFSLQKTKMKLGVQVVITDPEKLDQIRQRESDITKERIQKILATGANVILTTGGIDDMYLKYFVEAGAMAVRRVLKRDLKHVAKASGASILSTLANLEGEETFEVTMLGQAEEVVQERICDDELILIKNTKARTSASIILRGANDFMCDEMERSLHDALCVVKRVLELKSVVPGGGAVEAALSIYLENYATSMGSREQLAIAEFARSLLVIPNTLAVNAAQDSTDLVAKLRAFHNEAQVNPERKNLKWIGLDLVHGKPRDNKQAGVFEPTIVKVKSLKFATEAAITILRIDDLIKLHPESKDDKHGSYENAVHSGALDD
V-type proton ATPase subunit D, P57746, sequence (P57746 whole entry): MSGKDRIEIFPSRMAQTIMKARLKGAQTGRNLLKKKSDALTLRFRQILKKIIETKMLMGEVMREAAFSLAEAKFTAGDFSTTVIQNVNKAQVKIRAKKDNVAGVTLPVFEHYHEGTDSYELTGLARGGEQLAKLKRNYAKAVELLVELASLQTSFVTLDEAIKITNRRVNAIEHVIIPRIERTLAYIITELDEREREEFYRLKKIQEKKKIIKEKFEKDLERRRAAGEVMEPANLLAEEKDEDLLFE
T-complex protein 1 subunit delta, sequence (P80315 whole entry, stated change not applied, one chain of several): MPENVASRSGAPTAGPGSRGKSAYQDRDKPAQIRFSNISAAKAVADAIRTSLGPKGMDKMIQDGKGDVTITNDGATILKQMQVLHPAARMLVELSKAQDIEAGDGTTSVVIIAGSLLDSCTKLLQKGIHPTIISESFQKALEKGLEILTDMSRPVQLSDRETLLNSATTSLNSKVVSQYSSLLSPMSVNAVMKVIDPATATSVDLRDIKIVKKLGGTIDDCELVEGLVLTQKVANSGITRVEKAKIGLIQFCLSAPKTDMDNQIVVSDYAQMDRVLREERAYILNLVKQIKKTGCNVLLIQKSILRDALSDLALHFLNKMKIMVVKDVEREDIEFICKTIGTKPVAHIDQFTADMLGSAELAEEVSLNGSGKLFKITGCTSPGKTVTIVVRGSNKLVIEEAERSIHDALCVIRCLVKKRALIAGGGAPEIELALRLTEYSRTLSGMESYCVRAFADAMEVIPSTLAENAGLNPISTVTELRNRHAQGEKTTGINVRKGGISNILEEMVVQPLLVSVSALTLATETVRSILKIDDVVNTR
T-complex protein 1 subunit epsilon, sequence (P80316 whole entry, one chain of several): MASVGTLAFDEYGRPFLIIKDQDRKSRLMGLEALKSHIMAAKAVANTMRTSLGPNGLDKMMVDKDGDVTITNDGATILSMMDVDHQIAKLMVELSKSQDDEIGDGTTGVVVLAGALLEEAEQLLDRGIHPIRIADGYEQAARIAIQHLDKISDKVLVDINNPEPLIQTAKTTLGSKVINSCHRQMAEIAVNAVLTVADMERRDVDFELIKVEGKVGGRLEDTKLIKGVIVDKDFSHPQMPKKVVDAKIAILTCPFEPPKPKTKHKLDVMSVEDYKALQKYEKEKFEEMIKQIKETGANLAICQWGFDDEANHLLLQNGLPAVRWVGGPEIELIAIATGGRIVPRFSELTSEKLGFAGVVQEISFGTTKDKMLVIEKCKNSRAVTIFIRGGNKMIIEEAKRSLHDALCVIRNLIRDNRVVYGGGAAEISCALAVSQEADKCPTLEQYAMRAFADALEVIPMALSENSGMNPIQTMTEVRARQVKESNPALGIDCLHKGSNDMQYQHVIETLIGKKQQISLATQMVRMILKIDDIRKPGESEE
Talin-2, sequence (Q71LX4 whole entry, the tested form may be a part): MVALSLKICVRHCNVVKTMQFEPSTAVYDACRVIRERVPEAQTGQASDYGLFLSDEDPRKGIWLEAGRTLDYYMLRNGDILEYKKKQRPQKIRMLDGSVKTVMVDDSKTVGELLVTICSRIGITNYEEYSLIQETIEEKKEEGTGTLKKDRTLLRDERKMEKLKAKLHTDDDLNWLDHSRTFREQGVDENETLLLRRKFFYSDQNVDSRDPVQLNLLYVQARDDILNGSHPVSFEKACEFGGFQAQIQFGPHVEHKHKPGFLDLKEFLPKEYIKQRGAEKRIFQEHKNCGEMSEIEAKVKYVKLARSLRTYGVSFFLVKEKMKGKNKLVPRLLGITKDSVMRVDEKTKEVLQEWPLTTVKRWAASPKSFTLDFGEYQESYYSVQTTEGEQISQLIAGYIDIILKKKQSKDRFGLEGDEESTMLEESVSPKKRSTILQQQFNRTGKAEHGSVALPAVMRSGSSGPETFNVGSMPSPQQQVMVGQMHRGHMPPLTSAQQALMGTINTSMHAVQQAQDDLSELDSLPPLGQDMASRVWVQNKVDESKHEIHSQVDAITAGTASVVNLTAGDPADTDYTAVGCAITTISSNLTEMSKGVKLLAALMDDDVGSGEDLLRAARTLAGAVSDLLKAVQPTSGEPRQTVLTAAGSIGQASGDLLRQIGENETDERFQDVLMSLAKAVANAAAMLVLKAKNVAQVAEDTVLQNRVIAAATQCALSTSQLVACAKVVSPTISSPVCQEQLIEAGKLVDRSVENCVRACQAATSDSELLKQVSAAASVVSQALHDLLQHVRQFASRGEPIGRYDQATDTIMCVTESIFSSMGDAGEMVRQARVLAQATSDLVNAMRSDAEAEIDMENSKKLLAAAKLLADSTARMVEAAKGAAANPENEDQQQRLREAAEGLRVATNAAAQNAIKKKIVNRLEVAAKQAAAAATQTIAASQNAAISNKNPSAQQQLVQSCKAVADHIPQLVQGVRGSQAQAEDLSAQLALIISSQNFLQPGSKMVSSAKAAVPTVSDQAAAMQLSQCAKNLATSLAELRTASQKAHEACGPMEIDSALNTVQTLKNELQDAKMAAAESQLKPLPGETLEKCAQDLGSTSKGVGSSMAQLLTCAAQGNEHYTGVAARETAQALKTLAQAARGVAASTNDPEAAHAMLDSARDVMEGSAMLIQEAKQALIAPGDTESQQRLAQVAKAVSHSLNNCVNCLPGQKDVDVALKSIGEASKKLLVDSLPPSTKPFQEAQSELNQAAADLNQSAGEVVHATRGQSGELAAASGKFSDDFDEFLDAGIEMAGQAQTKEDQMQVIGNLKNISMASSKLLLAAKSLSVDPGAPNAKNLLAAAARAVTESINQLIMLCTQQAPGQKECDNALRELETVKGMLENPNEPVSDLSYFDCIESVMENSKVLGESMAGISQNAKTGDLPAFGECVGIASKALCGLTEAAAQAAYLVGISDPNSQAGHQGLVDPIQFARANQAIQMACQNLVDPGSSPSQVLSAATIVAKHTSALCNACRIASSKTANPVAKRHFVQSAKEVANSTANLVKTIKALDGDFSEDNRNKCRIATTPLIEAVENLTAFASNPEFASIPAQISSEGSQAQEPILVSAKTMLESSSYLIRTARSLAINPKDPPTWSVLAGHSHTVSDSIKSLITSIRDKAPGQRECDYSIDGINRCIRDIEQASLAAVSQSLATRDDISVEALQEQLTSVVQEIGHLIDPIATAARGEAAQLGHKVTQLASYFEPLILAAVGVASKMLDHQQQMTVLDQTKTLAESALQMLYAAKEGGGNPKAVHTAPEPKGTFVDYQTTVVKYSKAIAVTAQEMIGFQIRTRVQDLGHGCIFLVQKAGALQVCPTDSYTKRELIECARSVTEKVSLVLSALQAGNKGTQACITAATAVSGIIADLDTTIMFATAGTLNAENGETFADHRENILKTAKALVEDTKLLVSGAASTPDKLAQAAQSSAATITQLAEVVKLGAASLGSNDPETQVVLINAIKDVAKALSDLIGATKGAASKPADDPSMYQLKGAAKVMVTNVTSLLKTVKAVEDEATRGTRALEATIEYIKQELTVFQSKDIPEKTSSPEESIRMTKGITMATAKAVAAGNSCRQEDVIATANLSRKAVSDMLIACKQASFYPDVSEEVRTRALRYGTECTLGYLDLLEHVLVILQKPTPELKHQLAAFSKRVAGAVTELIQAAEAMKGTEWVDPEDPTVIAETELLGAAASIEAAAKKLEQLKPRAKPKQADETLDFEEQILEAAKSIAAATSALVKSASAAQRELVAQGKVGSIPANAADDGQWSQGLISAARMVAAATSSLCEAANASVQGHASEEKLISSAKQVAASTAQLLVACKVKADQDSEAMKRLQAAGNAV
Synaptotagmin-2, sequence (P46097 whole entry): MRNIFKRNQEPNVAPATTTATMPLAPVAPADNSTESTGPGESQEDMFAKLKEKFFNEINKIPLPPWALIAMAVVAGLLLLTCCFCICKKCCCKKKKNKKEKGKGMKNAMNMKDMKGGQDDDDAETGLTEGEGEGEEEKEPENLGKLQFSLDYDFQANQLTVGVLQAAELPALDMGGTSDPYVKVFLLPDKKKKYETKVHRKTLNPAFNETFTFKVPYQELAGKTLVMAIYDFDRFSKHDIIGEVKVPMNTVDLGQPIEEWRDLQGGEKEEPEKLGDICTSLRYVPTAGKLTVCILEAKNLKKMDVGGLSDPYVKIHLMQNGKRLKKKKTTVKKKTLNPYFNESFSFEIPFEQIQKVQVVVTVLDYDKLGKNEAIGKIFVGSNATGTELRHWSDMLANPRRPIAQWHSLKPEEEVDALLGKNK
V-type proton ATPase subunit D, sequence (P57746 whole entry): as the sequence (P57746 whole entry) above
V-type proton ATPase subunit G 2, sequence (Q9WTT4 whole entry): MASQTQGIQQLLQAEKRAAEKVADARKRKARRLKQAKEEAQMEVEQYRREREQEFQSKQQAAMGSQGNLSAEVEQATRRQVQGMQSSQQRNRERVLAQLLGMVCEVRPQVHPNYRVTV
Ragulator complex protein LAMTOR3, sequence (Q9UHA4 whole entry, one chain of several): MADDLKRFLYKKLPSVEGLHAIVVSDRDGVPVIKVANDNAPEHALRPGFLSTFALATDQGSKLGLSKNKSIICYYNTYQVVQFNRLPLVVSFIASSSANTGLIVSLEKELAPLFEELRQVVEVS

Substance: Proteasome subunit beta type-1, O09061
- listed as a hit [1]: yes

Substance: Hsc70-interacting protein, P50502
- listed as a hit (Putative protein FAM10A5): yes

Substance: Nucleoside diphosphate kinase 6, mitochondrial, O75414
- listed as a hit [2]: yes

Substance: Moesin, P26038
- listed as a hit (Radixin): yes

Substance: ADP-ribosylation factor-like protein 8B, Q9NVJ2
- listed as a hit [3]: yes

Substance: Ras-related protein Rab-3C, P62823
- listed as a hit [4]: yes

Substance: ARF GTPase-activating protein GIT1, Q68FF6
- listed as a hit [5]: yes

Substance: Dual E2 ubiquitin-conjugating enzyme/E3 ubiquitin-protein ligase BIRC6, Q9NR09
- listed as a hit [6]: yes

Substance: S-adenosylhomocysteine hydrolase-like protein 2, Q68FL4
- listed as a hit [7]: yes

Substance: Septin-2, Q15019
- listed as a hit (Septin-10): yes

Substance: Septin-6, Q14141
- listed as a hit (Septin-2): yes

Substance: Septin-11, Q8C1B7
- listed as a hit (Septin-8): yes

Substance: Haloacid dehalogenase-like hydrolase domain-containing protein 3, Q9BSH5
- listed as a hit [8]: yes

Substance: FXYD domain-containing ion transport regulator 7, P59648
- listed as a hit [9]: yes

Substance: Excitatory amino acid transporter 1, P56564
- listed as a hit [10]: yes

Substance: Spectrin beta chain, erythrocytic, P15508
- listed as a hit [11]: yes

Substance: U2 small nuclear ribonucleoprotein B'', P08579
- listed as a hit [12]: yes

Substance: Ras-related protein Rab-5A, P20339
- listed as a hit [13]: yes

Substance: Programmed cell death protein 5, O14737
- listed as a hit [14]: yes

Substance: ATP-dependent RNA helicase DDX1, Q92499
- listed as a hit [15]: yes

Substance: Succinate--CoA ligase [ADP/GDP-forming] subunit alpha, mitochondrial, P53597
- listed as a hit [16]: yes

Substance: Synapsin-1, O88935
- listed as a hit (Synapsin-2): yes
- listed as a hit [17]: yes

Substance: Synapsin-2, Q64332
- listed as a hit (Synapsin-3): yes

Substance: Synaptophysin, Q62277
- listed as a hit [18]: yes

Substance: Alpha-actinin-1, Q7TPR4
- listed as a hit (Synaptopodin): yes

Substance: Synaptotagmin-1, P46096
- listed as a hit (Synaptotagmin-2): yes

Substance: T-complex protein 1 subunit eta, P80313
- listed as a hit [19]: yes

Substance: T-complex protein 1 subunit beta, P80314
- listed as a hit [20]: yes
- listed as a hit [21]: yes

Substance: T-complex protein 1 subunit alpha, P11983
- listed as a hit [20]: yes
- listed as a hit [22]: yes

Substance: T-complex protein 1 subunit delta, P80315
- listed as a hit [21]: yes

Substance: T-complex protein 1 subunit zeta, P80317
- listed as a hit [23]: yes

Substance: T-complex protein 1 subunit theta, P42932
- listed as a hit [24]: yes

Substance: Talin-1, P26039
- listed as a hit (Talin-2): yes

Substance: Peroxiredoxin-4, Q13162
- listed as a hit [25]: yes

Substance: Transcriptional regulator protein Pur-beta, O35295
- listed as a hit [26]: yes

Substance: Nuclease EXOG, mitochondrial, Q9Y2C4
- listed as a hit [27]: yes

Substance: Transmembrane emp24 domain-containing protein 9, Q9BVK6
- listed as a hit [28]: yes

Substance: ADP/ATP translocase 3, P12236
- listed as a hit [29]: yes

Substance: Tubulin alpha-4A chain, P68368
- listed as a hit (Tubulin alpha-1A chain): yes

Substance: Selenoprotein F, O60613
- listed as a hit [30]: yes

Substance: Cullin-2, Q13617
- listed as a hit [31]: yes

Substance: V-type proton ATPase subunit D, P57746
- listed as a hit [32]: yes
- listed as a hit [33]: yes

Substance: V-type proton ATPase catalytic subunit A, P50516
- listed as a hit [34]: yes
- listed as a hit [35]: yes

Substance: V-type proton ATPase subunit E 1, P50518
- listed as a hit [36]: yes
- listed as a hit [37]: yes

Substance: V-type proton ATPase subunit B, brain isoform, P62814
- listed as a hit [38]: yes

Substance: Vesicle-associated membrane protein 7, P51809
- listed as a hit [39]: yes

Substance: Vesicle-associated membrane protein-associated protein B, Q9QY76
- listed as a hit [40]: yes

Substance: Neurofilament medium polypeptide, P07197
- listed as a hit (Vimentin): yes

Substance: RNA-splicing ligase RTCB, Q99LF4
- listed as a hit [41]: yes

Substance: MICOS complex subunit MIC60, Q16891
- listed as a hit [42]: yes
